# Screening data: PubChem, several laboratories
# Rows were chosen to be rich in hits. Some 12% of all compounds tested hit in one or more screens of this group.
# Lmaj promast = inhibitors of Leishmania major promastigote growth. Leishmania major promastigotes, resazurin fluorescence viability. inhibition, % at 10 µM. 200,000 compounds, 9% hits. AID 1063; in the data active = inhibition above about 50%;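 also: promastigotes grown with compound for 44 hours at 28 °C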
# WT yeast gro inh = growth inhibition of WT yeast, mitochondrial fusion screen; inhibition, % at 10 µM; 190,000 compounds, 2.1% hits; AID 1362; mitochondrial fusion phenotypic screen, WT strain; in the data active = inhibition above about 58%; tested in S. cerevisiae
# CHOP inhibitor = inhibitors of CHOP induction in ER stress response | CHO-K1 CHOP-promoter luciferase, tunicamycin-induced, 15-18 h | inhibition, % at 10 µM | 220,000 compounds, 3.8% hits | AID 2732;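 active = compounds that reduced the stress-induced luciferase reporter signal by more than about 70% of percent inhibition, limit read from the data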;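 also: 0% = tunicamycin plus vehicle and 100% = wells without tunicamycin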
# Arbovirus anti = antivirals against arbovirus infection. arbovirus infection cell-based antiviral screen. inhibition, % at 10 µM. 200,000 compounds, 0.37% hits. AID 1251; in the data active = inhibition above about 30%
# The depositor's hits bear a star; . = no result shown.
SMILES,Lmaj promast,WT yeast gro inh,CHOP inhibitor,Arbovirus anti
O=C(Nc1nnc(-c2ccc3c(c2)OCCO3)o1)C1CCCCC1,72.4*,0.8,-4.1,-4.4
Oc1cc2c(cc1O)C1c3ccc(O)c(O)c3OCC1(O)C2 (centres undefined),-18.6,31.7,4.5,2.5
CCOC(=O)c1ccc(NC(=O)Nc2ccc3c4c(cccc24)C(=O)N3CC)cc1,14.5,-13.4,82.8*,-5.1
Fc1ccccc1CN1CCCN(C(=S)Nc2cccc(Cl)c2)C1,86.3*,5.8,13.0,-19.6
O=C1OC(c2ccccc2)=C/C1=C/N1CCCCC1,5.3,-2.5,29.2,5.9
O=C(NNc1c2ccccc2nc2ccccc12)c1ccc(O)cc1O,99.3*,1.0,29.7,-25.1
O=C(NCC1CC1)Nc1cccs1,.,.,8.2,.
CC(C)N(CC#CCC(O)(c1ccccc1)C1CCCC1)CCO (centres undefined),28.5,-24.2,27.7,-12.0
CCN(CC)S(=O)(=O)c1cc(NC(=O)COC(=O)c2ccc(NC(=O)CC#N)cc2)ccc1C,-11.2,6.8,-8.6,-1.6
COc1ccc(S(=O)(=O)Cc2ccc(C(=O)N3CCN(C(=O)c4ccco4)CC3)o2)cc1,-4.4,8.7,-32.1,-1.2
COCC(C)n1c(C)cc(C(=O)CSc2nc3ccccc3c(=O)[nH]2)c1C (centres undefined),-8.2,-3.9,10.4,16.4
CCN(C(=O)CSc1nc2cc(C(F)(F)F)ccc2n1Cc1ccccc1)C1CCS(=O)(=O)C1 (centres undefined),98.2*,-3.7,21.0,-25.2
Cc1ccc(NC(=O)Cn2c(=O)n(CCCCC(=O)NCc3ccco3)c(=O)c3ccccc32)cc1,4.6,-2.3,12.6,5.2
COc1cc2c(cc1NC(=O)CSc1nc3ccc(C)cc3[nH]1)oc1ccccc12,65.2*,14.2,76.7*,-23.9
CCN(CC)CCC(c1ccc(N(C)C)cc1)c1c(OC)cc(OC)c2c(-c3ccccc3)cc(=O)oc12 (centres undefined),.,.,24.3,.
CCn1c(SCC(=O)O)nnc1-c1ccccc1OC,-5.5,1.5,-11.5,4.5
O=C1Nc2ccccc2/C1=C\c1cccn1-c1ccc(OC(F)(F)F)cc1,12.3,-14.2,93.5*,-6.5
CC1CCCCN1CCNC(=O)c1ccc2c(=O)n(CCc3ccccc3)c(=O)[nH]c2c1 (centres undefined),62.9*,18.7,-9.7,0.1
COc1ccc(OC)c(NC(=O)CSc2nc3ccccc3c3nc4ccccc4n23)c1,-9.6,-4.2,78.2*,-7.8
CC(=O)Oc1ccccc1C1=NN(C(=O)/C=C/c2ccccc2)C(c2ccccc2)C1 (centres undefined),18.6,57.4,14.6,8.7
Cc1nc(NC(=O)c2ccccc2)sc1-c1csc(NCCc2ccccc2)n1,100.3*,20.7,19.6,-35.9
CN(C)c1ccc(/C=N/N=C/c2ccccc2O)cc1,-6.2,22.5,80.6*,-9.6
N#C/C(=C\c1cn(Cc2ccccc2C#N)c2ccccc12)C(=O)NCc1cccs1,-5.0,-0.2,6.3,-1.6
Cc1cc(Cl)ccc1OCCn1cncn1,-4.8,-8.6,-0.3,4.7
Brc1ccccc1OCCCn1cnc2ccccc21,11.0,55.9,8.1,11.2
SMILES,Lmaj promast,WT yeast gro inh,CHOP inhibitor,Arbovirus anti
COc1ccc2ccccc2c1/C=N/NC(=O)c1cccc(Br)c1,-14.5,3.4,33.4,-12.1
Cc1ccc(-c2nnc(Nc3ccc4c(c3)OCO4)c3ccccc23)cc1S(=O)(=O)NCCO,76.8*,-3.1,-11.1,-22.6
CCc1cccc2c1NC(=O)C21N2CCCC2C(C(=O)c2ccc3ccccc3c2)C12C(=O)Nc1ccccc12 (centres undefined),82.1*,23.0,-27.2,-20.5
COc1ccc(NC(=O)CCl)cn1,.,.,-5.0,.
O=C(NNS(=O)(=O)c1ccc2ccccc2c1)c1cccnc1,-2.4,-4.4,-15.2,-2.6
COC(=O)c1cc(=O)n(CCc2ccc(OC)c(OC)c2)c(=Nc2ccc(F)c(Cl)c2)s1,98.3*,11.9,-22.4,-40.0
O=C(Cc1cccs1)NCCN1CCOCC1,50.5*,3.4,0.5,5.4
CSc1cccc(CN2CCC(CO)(Cc3cccc(C(F)(F)F)c3)CC2)c1,81.3*,57.4,23.1,-29.2
Cn1nc([N+](=O)[O-])nc1Oc1ccccc1F,-2.4,-0.9,-3.9,-0.6
CC1(OC(=O)C2CCCC2)C(=O)C=C2C=C(c3ccsc3)N(CCc3ccccn3)C=C2C1=O (centres undefined),.,.,1.0,.
O=C(c1ccccc1)c1c[nH]c(C(=O)NCCCn2ccnc2)c1,-2.2,2.2,14.1,0.9
CCOC(=O)c1[nH]c(Cc2[nH]c(C(=O)OCC)c(C)c2CCC(=O)OC)c(CCC(=O)OC)c1C,35.4,2.9,84.8*,3.7
CC1CCCCN1C(=O)Cn1cc(C=O)c2ccccc21 (centres undefined),-5.7,-7.7,3.9,3.1
CC(=O)c1sc(NC(=O)c2ccc(F)cc2)nc1-c1ccccc1,10.0,13.9,75.2*,10.4
CCN(CC)CCNC(=O)c1cccc(NC(=O)C(=O)c2cc(Br)ccc2NC(C)=O)c1,-2.5,-10.6,13.3,23.4
CC1=C/C(=N\OS(=O)(=O)c2ccccc2)C(C(C)C)=CC1=O,100.4*,97.7,54.8,-37.5
O=C(Cn1nc(-c2cccc([N+](=O)[O-])c2)c2ccccc2c1=O)Nc1cccnc1,13.7,-18.0,15.9,-6.3
Cc1cccc2c(=O)cc(C)n(CC(N)=O)c12,.,.,10.0,.
Cc1ccc2nc(NC(=O)CCn3cccc3)sc2c1,7.2,1.0,2.5,-7.7
C=CCn1c(-c2ccc(OC)cc2)csc1=Nc1c(C)n(C)n(-c2ccccc2)c1=O,93.1*,5.8,40.4,10.2
C=CCNc1nc2ccccc2nc1NS(=O)(=O)c1cccs1,-4.4,-4.0,12.4,5.5
COc1ccc(Br)cc1/C=N/NC(=O)c1cc(Br)ccc1O,-7.6,10.4,34.7,0.5
O=C(c1ccc(Cl)c(S(=O)(=O)Nc2ccccc2C(=O)N2CCc3ccccc3C2)c1)N1CCc2ccccc2C1,78.1*,32.6,37.7,-16.6
Cc1nn(C)c(Nc2ccc(Br)cc2)c1Br,25.2,36.8,74.5*,9.2
CC(/C=C/c1ccco1)=N\NC(=O)CNc1cccc(C)c1,-0.4,9.0,7.2,-1.6
SMILES,Lmaj promast,WT yeast gro inh,CHOP inhibitor,Arbovirus anti
COc1cc(NS(=O)(=O)c2cc(C)ccc2OC)c(OC)cc1Cl,99.1*,10.7,-20.7,7.7
C=CCN1C(=O)C(CC(=O)Nc2ccccc2)N(Cc2ccccn2)C1=S (centres undefined),-2.5,-2.6,14.6,0.5
C#CCNC(=O)C1=C[C@H](c2cn(C(C)=O)c3ccccc23)C[C@H](OCc2ccc(CO)cc2)O1,23.6,5.2,31.2,30.8*
O=C(Nc1nc(-c2ccccn2)cs1)C1CC1,86.2*,9.8,15.5,-6.0
NC(=O)c1cc([N+](=O)[O-])cc2c1C=Cc1ccccc1O2,90.3*,-7.5,7.6,7.7
N#Cc1ccc(/C=C/C(=O)c2cccnc2)cc1,100.5*,1.2,-22.3,-27.1
CN1CCN(S(=O)(=O)c2ccc3c(c2)OCCO3)CC1,-4.8,7.0,5.2,3.4
Cc1cccc2sc(NC(=O)CN(C)S(=O)(=O)c3ccc(Br)s3)nc12,12.5,14.5,84.9*,-25.5
COc1ccc(CN2C3CCCC2CC(NC(=O)Nc2ccccc2)C3)cc1 (centres undefined),93.7*,-7.5,23.9,-10.8
